# From ChEMBL document CHEMBL3988442, “University of Dundee, Small-Polar-MMV Screening Library” (2021)
# Hit rate of the full screen: of about 48,000 compounds, about 13,000 (27%) showed an effect of 50% or more. The list shows a part of the results.
# System: Wolbachia pipientis
# Test: Anti-Wolbachia Cell-Based Screen
# Type: functional
# Design: scale not given: in the data most compounds retested in dose-response had high values
# Details: 5 µM
row,Structure (SMILES),Percent Effect [%]
1,O=C(c1cccc(F)c1)N1CCc2ncc(Cn3cccn3)n2CC1,90.68
2,CCN1Cc2cc3c(cc2NCCC1=O)OCO3,124.2
3,CC(=O)NCc1noc2c1CN(Cc1cnn(C)c1)CC2,0.2145
4,OC(c1cccs1)C1CCN(c2ncccn2)CC1 (stereo unspecified),0.2293
5,COC(=O)C1CCCCN1Cc1cccc(C(=O)NCc2ccco2)c1 (stereo unspecified),0.7191
6,Cc1ncc(C(=O)N2CCCC(Cc3nccs3)C2)cn1 (stereo unspecified),96.26
7,COc1ccc2c(C)c(C(=O)N3CCC(NC(C)=O)C3)oc2c1 (stereo unspecified),4.828
8,Cc1noc(C(C)C)c1C(=O)NCCN1CCOCC1,72.1
9,NC1CCCCN(Cc2cc(C3CCCCC3)no2)C1 (stereo unspecified),4.436
10,COc1ccc(NC(=O)c2nc3ccccc3n(C)c2=O)c(OC)c1,115.5
11,CC(C)CCN1CCc2cc(C(=O)N(C)C)c(NCC3CC3)nc2CC1.O=C(O)C(F)(F)F.O=C(O)C(F)(F)F,98.43
12,CCSCc1nc(O)c2nnn(C3CCN(Cc4ccoc4)CC3)c2n1,124.7
13,COCCC(=O)N1CC2(CCN(Cc3ccncc3)CC2)C1,12.72
14,CC(C)C(=O)N1CCCC(c2cc(C(F)F)n3ncnc3n2)C1.Cl (stereo unspecified),-4.51
15,O=C(CCNC(=O)C1CCCC1)NCc1ccccc1Cn1cncn1,1.009
16,Fc1ccc(CNCc2cc(Br)c3c(c2)OCO3)cc1,-17.14
17,CCC(C(=O)N(C)C)N1CCC(c2nccn2Cc2cscn2)CC1 (stereo unspecified),-0.1258
18,CC(C)(CO)Nc1cc(-c2ccccc2)ncn1,83.59
19,Cn1cc(CN2CCCC3(CCN(C(=O)c4ccccn4)C3)C2)cn1.O=C(O)C(F)(F)F.O=C(O)C(F)(F)F.O=C(O)C(F)(F)F (stereo unspecified),5.668
20,Fc1cnc(N2CCOC3(CCN(Cc4cccs4)CC3)C2)nc1.O=C(O)C(F)(F)F.O=C(O)C(F)(F)F,104.4
21,Cc1ccc(N2Cc3cnn(Cc4ccc(F)cc4)c3C2)nn1,30.55
22,Cc1cnn(CCNCc2ccccc2Oc2cccnc2)c1,8.919
23,COC(=O)CNC(=O)C1(NC(=O)c2ccc3[nH]ncc3c2)CCCC1,5.444
24,Cn1ccnc1C(=O)NC[C@@H]1OC[C@H]2CN(CC3CC3)CC[C@H]21.O=C(O)C(F)(F)F,-43.28

row,Structure (SMILES),Percent Effect [%]
1,COCCN1C(=O)CC[C@]12CC[C@@H](NC(=O)c1cc(C)on1)CC2,-11.81
2,O=C(c1cc(F)ccc1F)C1CCN(C(=O)c2ccc(=O)[nH]n2)CC1,6.401
3,CCOc1no[n+]([O-])c1-c1ccccc1,142.4
4,Cc1cnccc1CN(C)C(=O)c1cccc(CCC(C)(C)O)c1,0.1694
5,Cc1[nH]c(=O)[nH]c(=O)c1CN1CCCC(CCc2ccccc2F)C1 (stereo unspecified),3.318
6,Cc1nnc(CN2CCN(C)C3(CCC(=O)N(CCO)CC3)C2)s1 (stereo unspecified),5.792
7,Cc1noc([C@]23COC[C@H]2CN(S(=O)(=O)C2CC2)C3)n1,7.077
8,N#CC1(NC(=O)c2nccc3ccccc23)CCC2(CC1)OCCO2,0.4939
9,CC(C)(C)c1cc(=O)n2c(n1)SCC(C(=O)NCc1cccs1)C2 (stereo unspecified),98.61
10,COC(=O)N1CCCCC1C(=O)N1CCCN(c2ccnc(C)c2)CC1 (stereo unspecified),2.606
11,CN(Cc1ccccc1)c1ccc(C(F)(F)F)cn1,3.007
12,Cc1nn(C)c(C)c1C1CCCN1CCCc1nc2ccccc2o1 (stereo unspecified),0.8066
13,O=C(CCc1nc2cccnc2[nH]1)NCc1ccc2c(c1)OCO2,27.54
14,Cc1cc(=O)c(C(=O)N2CCC(C(O)Cc3ccccc3)CC2)c(C)[nH]1 (stereo unspecified),97.46
15,CN1CCOC(C(=O)Nc2nc(-c3ccccc3F)n[nH]2)C1 (stereo unspecified),-6.828
16,O=C(Nc1nccs1)N(CCO)Cc1ccsc1,-2.808
17,c1ccc2c(N3CCCC3Cn3cccn3)ncnc2c1 (stereo unspecified),-8.877
18,O=C(c1cnn[nH]1)N(Cc1ccncc1)CC1CCCO1 (stereo unspecified),-2.849
19,c1ccc(-c2nnn3c2COC(CNCc2ccccn2)C3)cc1 (stereo unspecified),-8.365
20,COc1ccc(-c2c[nH]c([C@@H]3COCCN3)n2)cc1,-8.862
21,O=C(c1ccn(-c2cccc(F)c2)n1)N1CCN(CC2CC2)CC1,1.903
22,O=C(NC[C@]1(O)CCN(Cc2ccccc2F)C[C@H]1O)c1c[nH]cn1,105
23,O=C(Cc1cccs1)NCC1(O)CCSCC1,3.486
24,CC(=O)N(C)C1CCCc2nc(C)sc21 (stereo unspecified),-2.267

row,Structure (SMILES),Percent Effect [%]
1,CN(C)S(=O)(=O)N1CC[C@]2(O)CCN(c3nc4ccccc4s3)C[C@@H]2C1,10.05
2,c1ccc(CCN2CCCC2c2ccnc(Nc3ncccn3)n2)cc1 (stereo unspecified),212.6
3,CC(=O)N1CCC(c2cc(C(F)(F)F)nc3nccn23)CC1,113.6
4,COc1cc(N2CC[C@@H](OC)[C@@H]2Cc2cnn(C)c2)ncn1,110.7
5,Cc1occc1C(=O)N1CCn2c(Cn3cncn3)cnc2C1C (stereo unspecified),120.5
6,CC1CCN(S(=O)(=O)NCC2CCOc3ccccc3C2)CC1 (stereo unspecified),-7.362
7,CCOc1ccc(CCCC(=O)N2CC[C@H](NC(C)=O)C2)cc1C,116.5
8,COc1ncccc1NC(=O)N(Cc1ccco1)C1CC1,106.8
9,O=C1NCC[C@]12CN(Cc1ccoc1)C[C@H]2c1ccccc1,-11.19
10,CCCNc1ncc(C2CC(=O)NCc3nc4ccccn4c32)cn1 (stereo unspecified),19.88
11,COCCOc1ccc(NC(=O)N(C(C)C)C2CC2)cn1,-14.55
12,CC(C)C(C)n1nccc1NC(=O)Cn1cnc2ccccc21 (stereo unspecified),92.25
13,Cc1cc(C(=O)N2CCCC3(CNC(=O)O3)C2)c2c(C)nn(C)c2n1 (stereo unspecified),2.308
14,O=c1n(CCNCc2ccc(-c3ccccc3)cc2)nc2ccccn12,92.23
15,OC1(CN2CCCCC2)CCN(Cc2c[nH]c(CC3CCCC3)n2)C1 (stereo unspecified),5.378
16,CN(CC(=O)NC(C)(C)C)C(=O)c1cccn1CCc1ccccc1,4.312
17,O=C(Nc1cn[nH]c1)c1ccc(O)nc1,-8.814
18,CC(=O)N1CCC2(CC1)CNc1c(F)cccc12.Cl,98.89
19,O=C(Cc1ccsc1)NCC1Cn2nnc(-c3ccoc3)c2CO1 (stereo unspecified),-0.8336
20,Cc1ccc(CNC(=O)Nc2nnc(C)s2)cn1,3.385
21,CN(Cc1ccccc1)CC(C)(C)NC(=O)c1cnns1,-3.698
22,CC(C)OC[C@H]1CCC[C@]12CN(S(=O)(=O)c1cn(C)cn1)CCO2,110
23,Fc1ccc(OCC2CCCO2)c(NCc2noc(C3CC3)n2)c1 (stereo unspecified),2.456
